The source of these data is PubChem BioAssay AID624414 (National Center for Advancing Translational Sciences (NCATS), 2012).

About 480 (0.12%) of roughly 410,000 compounds were called active. The sample as a whole holds a higher share of actives than the screen did. A number with no mark means an inactive call. Cut-off read from the data, not from the text of the source: active = activation above about 50%; inconclusive = mostly about 30% to 49%; inactive = weaker than that.

This assay deals with Mucolipin-1 (Homo sapiens) (UniProt Q9GZU1). The assay can be described thus: qHTS for Agonists of the Human Mucolipin Transient Receptor Potential 1 (TRPML1). Note: 0% is about no effect. To be noted: TRPML1-expressing cells, Ca2+ dye fluorescence, FDSS; active compounds read high. From the text: Mutations of human Mucolipin transient receptor potential 1 (TRPML1) cause type IV mucolipidosis (ML4), a devastating neurodegenerative disease in young children. […] Currently, there is no treatment for ML4. […] Under physiological conditions, TRPMLs regulate membrane trafficking by transducing information about PI(3,5)P2 levels into changes in juxtaorganellar Ca2+, thereby triggering membrane fusion/fission events in the late endocytic pathways (endolysosomal trafficking). In addition, TRPML1 mediates release of Fe2+ from late endosomes and lysosomes, which is essential for cellular iron metabolism. Thus, impaired ion (Ca2+ and Fe2+) homeostasis underlies lysosomal dysfunction and ML4 phenotypes. In ML4 cells, the problem is twofold. First, defective Ca2+-dependent membrane trafficking due to TRPML1-deficiency causes accumulation of lipids and other bio-materials in the lysosome. The second strike comes from the lysosomal iron overload (due to impairment of TRPML1's Fe2+ conductivity), which converts the accumulated materials into the nondegradable (resistant to lysosomal degradation) lipofuscin (also called aging pigment) in the lysosome. Lipofuscin accumulation dramatically compromises the functions of lysosomes.
Sequence of Mucolipin-1 (Homo sapiens) (Q9GZU1 whole entry, looked up, the tested form may be a part): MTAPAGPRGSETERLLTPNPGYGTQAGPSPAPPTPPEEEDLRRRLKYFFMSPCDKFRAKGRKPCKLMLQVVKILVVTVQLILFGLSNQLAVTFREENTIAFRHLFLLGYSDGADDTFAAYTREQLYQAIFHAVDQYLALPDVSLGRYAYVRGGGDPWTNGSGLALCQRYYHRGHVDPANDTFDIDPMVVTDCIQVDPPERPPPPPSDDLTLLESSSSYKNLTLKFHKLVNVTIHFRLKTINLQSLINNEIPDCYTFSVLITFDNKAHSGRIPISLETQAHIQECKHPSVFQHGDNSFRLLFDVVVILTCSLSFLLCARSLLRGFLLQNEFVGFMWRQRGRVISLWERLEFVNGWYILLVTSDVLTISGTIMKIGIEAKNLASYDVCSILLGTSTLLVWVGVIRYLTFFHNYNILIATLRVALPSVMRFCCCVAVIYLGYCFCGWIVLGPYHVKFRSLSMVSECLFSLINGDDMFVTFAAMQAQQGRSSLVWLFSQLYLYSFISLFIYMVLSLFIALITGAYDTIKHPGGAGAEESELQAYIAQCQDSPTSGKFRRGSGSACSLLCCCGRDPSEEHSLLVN
Niemann-Pick type C (NPC) disease is another lysosome storage disease (LSD) with severe neurodegeneration during the childhood. Currently, there is no cure for NPC. […] Thus, TRPML1 is likely to be an essential regulator of lysosome ion homeostasis. We specifically hypothesize that stimulating TRPML1's Fe2+/Ca2+ channel activity in the lysosome using synthetic agonists can alleviate neurodegeneration associated with ML4 or NPC.
To this end, a high throughput screen was developed in a miniaturized format to screen against the Molecular Libraries Small Molecule Repository (MLSMR) to find small molecules that act either as inhibitors or agonist against the TRPML1 channel.
NIH Chemical Genomics Center [NCGC]
NIH Molecular Libraries Probe Centers Network [MLPCN]
Assay Submitter (PI): Haoxing Xu, University of Michigan Ann Arbor
TRPML1-DL cells are dissociated from flasks, counted and, brought up to a density of 500,000 cells per mL of media containing a 1X Tet inducer. Using a Multidrop Combi, 3uL of this cell solution is dispensed to each well of a 1536 TC treated, black, clear bottom hi base plate for a final cell density of 1,500 cells per well. The assay plates are incubated overnight (approximately 16 hours) at 37 degrees C and 5% CO2. Using a Multidrop Combi, 2uL of ABD Ca8 no wash dye plus quencher is added to each well. The assay plates incubate at room temperature in the dark for 45-90 minutes. The assay plate is read on the FDSS using the following protocol: 10 second baseline read, 23nL of compounds and controls are added using 1536 pintool, agonist read for 110 seconds, 1 uL EC80 addition (4uM final 54-4 diluted in media), antagonist read for 110 seconds.
`O=C1COc2ccc(-c3csc(-c4ccc(Cl)cc4)n3)cc2N1`: the activation is -0.602%.

With `CN(C)c1ccc(/C=N\Nc2ccc([N+](=O)[O-])cc2[N+](=O)[O-])cc1Cl`, the activation was -0.0634%.

As for `CC1(C)C=Cc2c(ccc(C(=O)/C=C/c3ccccc3)c2O)O1`, the activation is 19.2%.

As to `COc1ccccc1C(c1nnnn1CC1CCCO1)N1CCN(c2ccccc2)CC1` (stereo unspecified), the activation is 1.14%.

For `CCC(C(=O)Nc1cccc(Cl)c1C)n1nc(-c2ccc(C)cc2)ccc1=O` (stereo unspecified), the activation was 3.09%.

Consider `O=C(Nc1ccc2nc(SCC(=O)N3CCCc4ccccc43)sc2c1)c1ccc(Cl)cc1`, for which the activation was 1.16%.

On to `COc1cc2nc(C#Cc3nc4cc(OC)c(OC)cc4[nH]3)[nH]c2cc1OC`, for which the activation was -0.266%.

Take `CN(C)c1ccc(/C=C/c2c3ccccc3nc3ccccc23)cc1`: the activation is 0.354%.

In the case of `Cc1ccc(CNC(=O)c2ccccc2CCc2ccccc2)cc1`, the activation is 0.628%.

Turning to `O=C(COc1ccccc1C(=O)Nc1ccccc1)Nc1cccc(F)c1`, the activation was -0.0642%.

`COc1cc2nc(Cl)nc(NC3CC3)c2cc1OC`: the activation was -0.998%.

For the compound `OCCNc1ncnc2oc(-c3ccco3)c(-c3ccco3)c12`, the activation is 0.995%.

For `CN(C)c1ccc(/C=C/C=C/c2ccnc3ccccc23)cc1`, the activation is 52.7% (active).

Turning to `COc1cc2nc(N3CCCN(C)CC3)nc(NC3CC3)c2cc1OC`, the activation was -0.539%.

Regarding `COc1ccc(C(=O)c2oc3ccccc3c2NC(=O)COc2cccc(C)c2)cc1`, the activation was -0.131%.

`N#Cc1ccc[n+](CC(=O)c2ccc(F)cc2)c1`: the activation was 1.03%.

`CCOC(=O)c1c(C)oc2ccc(N(C(=O)c3ccncc3)S(=O)(=O)c3ccc(CC)cc3)cc12`: the activation is 0.815%.

Consider `C=CCNC(=O)c1ccc2nc(-c3ccco3)c(-c3ccco3)nc2c1`, for which the activation was -0.254%.

`COc1ccc(S(=O)(=O)c2c(Nc3cccc(Cl)c3)sc(C(=O)c3ccccc3)c2N)cc1`: the activation is 14.6%.

For the compound `O=C(C[n+]1ccncc1)c1ccc2c(c1)CCCC2`, the activation was -0.708%.

For `Cc1[nH]c2ccccc2c1C(=O)C(=O)N(C)c1ccccc1`, the activation was -0.513%.

For the compound `CN(C)c1ccc(/C=C2\NC(=S)N(Cc3ccccc3)C2=O)cc1`, the activation was 66.5% (active).

With `ClC/C=C/C[n+]1ccccc1Cl`, the activation was 0.254%.

Turning to `C=C1C=C(C)n2ncc(C(=O)Nc3ccccc3O)c2N1`, the activation is -0.539%.

Regarding `CC(C)(C)c1ccc(C(=O)C[N+]2(C)CCCc3ccccc32)cc1` (stereo unspecified), the activation was -0.62%.

Take `CCc1ccc(CNCc2c(C(=O)O)n(Cc3ccc(F)cc3Cl)c3cc(OC)ccc23)cc1`: the activation is 0.807%.

With `CC(C)c1ccc(NC(=O)Cn2nnc(C(=O)NCCc3ccccc3)c2N)cc1`, the activation was 1.91%.

On to `Nc1ccccc1N`, for which the activation is -0.412%.

For `OC(Cc1ccc2ccccc2n1)c1ccc(Cl)c(Cl)c1` (stereo unspecified), the activation was 0.0951%.

As for `CCN(CC)c1ccc(C2C(C(N)=O)=C(C)Nc3nc(SCc4ccccc4)nn32)cc1` (stereo unspecified), the activation was -0.404%.

For the compound `CCC(=O)N1CCc2cc(Br)cc(S(=O)(=O)CCC(=O)NCCc3ccc(OC)c(OC)c3)c21`, the activation was -0.301%.

Turning to `Cc1ccc(C=O)cc1Cl`, the activation is -0.475%.

With `CCCCC(CCCC)c1ccc(C=Nc2ccc(/C=C/c3ccnc4ccccc34)cc2)cc1`, the activation was 5.8%.

As to `CCC(C)N(c1ccc(/C=C/c2ccnc3ccccc23)cc1)C(C)CC` (stereo unspecified), the activation was 18.2%.

`CN(C(=N)N)c1ccc(/C=C2\C=Cc3ccccc32)cc1`: the activation was -0.285%.

For the compound `CC(C)(C)OC(=O)N1CCC(c2c(C(=O)N3CCN(c4cccc(Cl)c4)CC3)cnn2-c2cccc(Cl)c2)CC1`, the activation is 69.8% (active).

For `CCC(=O)N(Cc1ccccc1)c1ccccn1`, the activation is -0.645%.

Consider `O=C(Nc1ccc([N+](=O)[O-])cc1)c1cnn2c1NC(=C1CC1)C=C2C(F)F`, for which the activation was -0.353%.

`Cc1c(CCO)sc[n+]1CC(=O)c1ccc2ccccc2c1`: the activation was -0.38%.

Regarding `Cc1cc[n+](C2CCCCC2)cc1`, the activation was 3.69%.

For the compound `Cc1cccc(-c2nnc(SC(C)C(=O)Nc3ccccc3)n2C)c1` (stereo unspecified), the activation was -0.995%.

Regarding `COc1ccc(C(=O)NCC(c2ccc(N(C)C)cc2)N2CCc3ccccc32)c(OC)c1` (stereo unspecified), the activation was -0.0968%.

In the case of `Cc1cccc(N2CCN(C(c3ccc(N(C)C)cc3)c3nnnn3C(C)(C)C)CC2)c1C` (stereo unspecified), the activation is -0.374%.

In the case of `O=C(c1ccc2c(c1)N(Cc1ccccc1)C(=O)c1ccccc1S2(=O)=O)N1CCC(Cc2ccccc2)CC1`, the activation was 0.0562%.

`CCN(CC)/[N+]([O-])=N/OCOC(=O)Cc1c(C)n(C(=O)c2ccc(Cl)cc2)c2ccc(OC)cc12`: the activation was 1.25%.

For `Cc1nn(C)cc1N1C(=O)c2cccc3c(N)ccc(c23)C1=O`, the activation was 66.8% (active).

For the compound `C=COC(=O)N1CCN(/[N+]([O-])=N/Oc2ccc([N+](=O)[O-])cc2[N+](=O)[O-])CC1`, the activation was 1.19%.

Consider `COc1ccc(Br)cc1C1C2C=CCC(C)C2C(=O)N1Cc1ccccc1` (stereo unspecified), for which the activation was 1.3%.

Consider `OC(CBr)C[n+]1cccc2cc(Br)ccc21` (stereo unspecified), for which the activation is 1.14%.

As to `CCN1CCN(c2ccc(/C=C/c3ccnc4ccccc34)cc2)CC1`, the activation was 5.01%.

`O=C(Cc1ccc(Cl)cc1)Nc1ccc2nn(-c3ccc(Cl)cc3)nc2c1`: the activation is -0.688%.

For `CN1C(=O)c2cccc3c(N)ccc(c23)C1=O`, the activation is 85.5% (active).

Turning to `COc1ccc(/C=C/c2ccccn2)cc1OC`, the activation is -0.792%.

For `Nc1nc(N)c(N=O)c(N)n1`, the activation is -0.147%.

Regarding `CCOC1=C2CN(S(=O)(=O)c3ccc(C)cc3)[C@H](c3cccs3)C[C@H]2[C@H]2C(=O)N(c3ccccc3)C(=O)[C@H]2C1`, the activation is 64.2% (active).

Consider `OCC(O)C(O)C(O)C(O)C=Nc1ccc(/C=C/c2ccnc3ccccc23)cc1` (stereo unspecified), for which the activation is 6.02%.

Regarding `Cc1cccc(-n2c(=O)c3c(c4cc(C)ccc4n3C)n(CC(=O)Nc3ccccc3Cl)c2=O)c1`, the activation is 1.58%.

With `COc1ccc(OC)c(NC(=O)CSC2=Nc3ccccc3C3=NC(CC(=O)NCc4ccc(F)cc4)C(=O)N23)c1` (stereo unspecified), the activation is 2.38%.

With `COC(=O)C1=C(c2ccccc2)c2ccccc2S(=O)(=O)N1CC(=O)Nc1ccccc1C(F)(F)F`, the activation was 1.11%.

For `COc1ccc(C2/C=C\CN(C(=O)c3ccc(C)cc3)C(Cc3ccccc3)C(=O)N2Cc2ccc(F)cc2)cc1` (stereo unspecified), the activation was 0.118%.

On to `CCn1c2ccccc2c2cc(CN3CCN(Cc4cccc(Cl)c4)CC3)ccc21`, for which the activation is 1.83%.

As for `OC(CBr)CN1CCCCC1` (stereo unspecified), the activation was -0.38%.

In the case of `COc1ccc(CNc2nc(-c3ccc(Cl)cc3)nn2S(=O)(=O)c2ccc(C)cc2)cc1`, the activation is 3.68%.

In the case of `CCOC1=C2[C@@H](CN(S(=O)(=O)c3ccc(C)cc3)[C@H]2c2ccccc2F)[C@H]2C(=O)N(Cc3ccccc3)C(=O)[C@H]2C1`, the activation is 1.29%.

With `O=C(Nc1cccc2cccnc12)C(F)(F)F`, the activation is 1.01%.

Take `COc1cc(OC)c(NC(=O)Cc2ccc(-n3c(C)nc4cccnc43)cc2)cc1Cl`: the activation was 2.46%.

For the compound `Cc1cccc(CN2Cc3cccc4c3[C@H](C=CC4)CC2=S)c1`, the activation was -0.678%.

For `CCN(CC)c1ccc2cc(C(N)=O)/c(=N\NC(=O)c3ccncc3)oc2c1`, the activation is 81% (active).

With `CN(CCC#N)c1ccc(C=O)cc1`, the activation is -0.222%.

Consider `Cc1cccc(-n2ncc(C(=O)N3CCN(c4ccc(Cl)cc4)CC3)c2C2CCN(C(=O)OC(C)(C)C)CC2)c1`, for which the activation was 51.3% (active).

Regarding `CC1CC(C)CN(c2oc(-c3ccc(OCc4ccc(Cl)cc4)cc3)nc2C#N)C1` (stereo unspecified), the activation is -0.254%.

On to `CS(=O)c1ccc(/C=C2\C=Cc3ccccc32)cc1` (stereo unspecified), for which the activation was -0.666%.

Consider `CC(C)(C)OC(=O)N(Cc1ccco1)S(=O)(=O)c1ccccc1Br`, for which the activation was 0.62%.

As to `Cc1cc(C)cc(NC(=O)N(C)Cc2ccccc2)c1`, the activation is 0.932%.

As for `C=CCCN(C(Cc1ccccc1)C(=O)OC)S(=O)(=O)c1cc(Br)ccc1Br` (stereo unspecified), the activation is 2.52%.

As to `CCOC(=O)c1c(NC(=O)COc2cc(C)ccc2C(C)C)sc(C)c1C`, the activation was 1.35%.

In the case of `C[N+]1(CC(=O)c2cccs2)CCOCC1`, the activation is -0.317%.

For the compound `O=C(COC(=O)c1ccccc1OCCOc1ccccc1)Nc1cccc(Br)c1`, the activation is -1.41%.

With `O=C1c2ccccc2S(=O)(=O)c2cc(N3CCN(c4ccccn4)CC3)ccc21`, the activation is -0.448%.

For `CCOC(=O)CNC(=O)c1cc2c(=O)n3cccc(C)c3nc2s1`, the activation is 0.461%.

As to `CCCCOc1ccc(C(=O)NO)cc1`, the activation was -0.809%.

In the case of `CN(C(=O)CN(CCO)CC(=O)N(C)C(C)(C)Cc1ccccc1)C(C)(C)Cc1ccccc1`, the activation was 51.2% (active).

For `C/C=C/NNC(=O)Cc1ccc(OC)cc1`, the activation is -0.93%.

For `COc1ccc(CN(Cc2ccccc2)C(=O)c2ccc(O)cc2)cc1COc1ccc(NC(C)=O)cc1`, the activation is 1.13%.

As for `CCN(CC)CCCC(C)n1c2nc(=O)[nH]c(=O)c-2nc2cc(Cl)ccc21` (stereo unspecified), the activation is 82.9% (active).

`Cn1nnnc1SCC(=O)N1CCN(C(c2ccccc2)c2ccccc2)CC1`: the activation was 2%.

For `Oc1ccc(Cl)cc1C1C=C(c2ccc3c(c2)OCO3)NC(c2c(F)cccc2Cl)N1` (stereo unspecified), the activation is 0.805%.

Consider `CC(C)(C)n1ncc2c(=O)n(Cc3ccc(C(=O)c4ccccc4)cc3)cnc21`, for which the activation was 2.07%.

For `Cc1ccc(-c2nc(=N)sn2Cc2ccccc2)cc1`, the activation was 0.856%.

Consider `Brc1cccc[n+]1Cc1cccc(C[n+]2ccccc2Br)c1`, for which the activation was 0.0634%.

In the case of `CCOC(=O)c1ccc(NC(=O)CC2C(=O)N(c3ccccc3)C(=O)N2Cc2cccs2)cc1` (stereo unspecified), the activation was 0.378%.
